Screens from PubChem.
Shown are actives, neighbours in structure and some others; about 19% of the full set was active somewhere.
HT1080-NT tox: qHTS for induction of synthetic lethality in tumor cells producing 2HG: qHTS for the HT-1080-NT fibrosarcoma cell line. AID 686970, 2013. 1.6% of 360,000 active. Potency, µM (doses to about 46.1 µM), for the others: at the highest dose activity, negative = less viability, actives largely listed as cytotoxic. HT-1080-NT fibrosarcoma viability, CellTiter-Glo ATP luminescence, 48 h;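 note: NT is the 2HG producing partner of a matched IDH1 knockdown line; potency is the fitted concentration of half-maximal effect; 0% = DMSO-treated cells and -100% = media-only wells without cells; nearly all actives have a fitted effect of over 55% in size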
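HT-1080-NT fibrosarcoma cells (2HG-overproducing), 750 cells/well in RPMI with 5% FBS, dosed after 2 h and incubated 48 h at 37C. CellTiter-Glo luminescence normalized to DMSO and no-cell wells; concentration-response curves fitted and classed.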
HT1080 IDH1KD tx: qHTS for induction of synthetic lethality in tumor cells producing 2HG: qHTS for the HT-1080-IDH1KD cell line; HT-1080 IDH1 knockdown viability, ATP luminescence, 48 h; Potency, µM (doses to about 46.1 µM), for the others: at the top dose activity, negative = toxicity, usual class: cytotoxic; 2% of 360,000 active;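 note: potency is the fitted concentration of half-maximal effect; 0% = DMSO wells and -100% = cell-free medium wells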
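In this qHTS, HT-1080 cells depleted of IDH1 are exposed for 48 h at 37 °C to compound titrations. Toxicity is scored from CellTiter-Glo luminescence, with DMSO as full viability and medium alone as none.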
TDP1 cell noCPT: qHTS for Inhibitors of human tyrosyl-DNA phosphodiesterase 1 (TDP1): qHTS in cells in absence of CPT. DT40 Tdp1-/- hTDP1 cells, no CPT, ATP luminescence, 48 h. Potency, µM (titrated, usually from 46.2 µM), for the others: at the highest dose activity change, negative = growth inhibition, usual class: inhibitors. 15% of 420,000 active. AID 686978, 2013; note: potency is the fitted concentration of half-maximal effect; nearly all actives have a fitted effect of over 55% in size
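Chicken DT40 Tdp1-/- cells complemented with human TDP1, screened without camptothecin (DMSO vehicle only), 400 cells/well. Compounds pin-transferred, cells incubated at 37 °C for at least 48 hr. Growth read as ATP-dependent luminescence (CellTiter-Glo, 30 min at RT).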
IL1B secr inh: qHTS for Inhibitors of Inflammasome Signaling: IL-1-beta AlphaLISA Primary Screen | THP-1 LPS/ATP IL-1B secretion, AlphaLISA, 16 h; active compounds read low | activity change, % at 57.5 µM | 4.7% of 360,000 active; in the data active = activity change below about -50%; inconclusive = mostly about -30% to -49%
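THP-1 cells pretreated 1 hr with compounds (up to 57.5 uM final), then stimulated with LPS (250 ng/mL final) plus ATP (1.25 mM final); secreted IL-1B measured by AlphaLISA after 16 hr, decreased signal indicating inhibition.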
TDP1 cell CPT: qHTS for Inhibitors of human tyrosyl-DNA phosphodiesterase 1 (TDP1): qHTS in cells in presence of CPT. chicken DT40 Tdp1-/-;hTDP1 cells + 20 nM CPT, ATP luminescence, 48 h. Potency, µM (series often up to 46.2 µM), inactives show at the highest dose activity change, negative = growth inhibition, usual class: inhibitors. 12% of 420,000 active. AID 686979, 2013; note: potency is the fitted concentration of half-maximal effect; nearly all actives have a fitted effect of over 55% in size
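Cell growth measured by CellTiter-Glo luminescence after a minimum 48 h, 37 C compound exposure with 20 nM CPT in Tdp1-knockout DT40 cells stably expressing hTDP1, seeded 400/well; qHTS titration format.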
* = called active by the depositor; u = inconclusive; x = no result given; [ ] = remark or other dose. Unless noted, calls come from the whole dose curve; as a rule, active = well fitted curve in the direction sought with a large enough effect; inconclusive = small, poorly fitted or top-dose-only effect, or another doubt; inactive = no such curve, though single readings can be large; an effect the other way counts as inactive or inconclusive. Unless noted, % is set by controls: 0 for no effect and ±100 for the full control effect.

SMILES	HT1080-NT tox	HT1080 IDH1KD tx	TDP1 cell noCPT	IL1B secr inh	TDP1 cell CPT
COc1ccccc1N1CCN(C(=O)C(=O)c2cn(CC(=O)N3CCOCC3)c3ccccc23)CC1	4%	8%	25%	1	-1%
COc1ccc(OC)c(CC(=O)Nc2ccc3c(c2)CCC3)c1	-3%	-2%	-26%	0	-4%
CN1CCN(C(=O)c2ccccc2NC(=O)c2sc3ccccc3c2Cl)CC1	-10%	-8%	u	-20	u
Cc1ccc(C(=O)N[C@H](C(=O)NC2CCCCCCC2)C(C)C)cc1	-4%[9.24 µM]	2%	-3%	7	-6%
O=C(c1ccco1)N1CCC[C@@]2(CCN(c3ncccn3)C2)C1	x	x	-2%	x	-3%
COc1ccc(NC(=O)C(C)N(C)Cc2ccc3ccccc3c2)cc1 (stereo unspecified)	-2%	-18%	13µM*	u	u
O=C(CSc1nnc(-c2ccccc2)o1)c1cccc([N+](=O)[O-])c1	x	x	u	x	-12%
CC(=O)Oc1cc(C)cc2oc(=O)cc(-c3ccccc3)c12	-26%	u	u	20	-7%
CN(CCO)C(=O)c1cn(C2CCCN(Cc3ccc(C(F)(F)F)cc3)C2)nn1 (stereo unspecified)	x	x	u	x	2%[9.04 µM]
O=c1c2c3c(sc2n(CCN2CCOCC2)c(=O)n1Cc1ccco1)CCCCC3	-1%	-2%	10µM*	u	8.2µM*
CCn1c(SCc2cccc(C(F)(F)F)c2)nnc1-c1ccco1	7%	0%	-11%	-1	-13%
COCCN1Cc2cccc(C(=O)Nc3cccc(-c4nc5ccccc5[nH]4)c3)c2C1=O	-52%	16µM*	16µM*	-6	4.6µM*
O=C(c1ccccc1)c1ccc(O)c(O)c1O	0%	0%	u	-7	4%
CCN1C(=O)C(CC(=O)Nc2c(C)cccc2C)Nc2cc(S(=O)(=O)N(C)C)ccc21 (stereo unspecified)	-4%	5%	-20%	4	9%
Cc1ccc(F)c(C(=O)N2CCCC(C)(C(=O)NS(=O)(=O)C3CC3)C2)c1F (stereo unspecified)	u	2%	5.8µM*	20	6.5µM*
Cc1cc(C(=O)NCC(=O)OCC(=O)NCCc2ccccc2)ccc1[N+](=O)[O-]	20%	15%	3%	-9	8%
Cc1csc2ncnc(NC3CCN(Cc4ccccc4)CC3)c12	-26%	u	0.65µM*	u	1µM*
CC(=O)OCCN1C(=O)c2ccc(-c3nc4ccccc4c(=O)o3)cc2C1=O	2%	12%	u	39	u
O=C1c2ccccc2NC(c2ccc(O)cc2)N1Cc1ccco1 (stereo unspecified)	11%	14%	u	-3	-2%
COc1ccc(OC)c(N(CC(N)=O)S(=O)(=O)c2ccc(OC)c(OC)c2)c1	-1%[9.24 µM]	-17%	-12%	0	-6%
Cc1cc2c(n1-c1ccc(C(=O)NCCc3ccccc3)cc1)CCC(C)C2 (stereo unspecified)	x	x	21µM*	x	18µM*
O=C(Nc1ccc2c(c1)CCC2)c1cnn2c1NC(c1ccco1)CC2C(F)(F)F (stereo unspecified)	u	23µM*	-58%	-5	12µM*
O=C(COC(=O)Cc1ccccc1F)NNC(=O)c1ccc([N+](=O)[O-])cc1	4%	5%	-11%	-1	-10%
COCCN1CCC(CNCc2cn(-c3cc(C)ccc3C)nc2-c2ccccc2)C1 (stereo unspecified)	26µM*	u	6.5µM*	-24	u
Cc1ccc(C)c(Nc2nn3c(=O)c4ccc(C(=O)NCCC5=CCCCC5)cc4nc3s2)c1	x	x	7.3µM*	x	6.5µM*
SMILES	HT1080-NT tox	HT1080 IDH1KD tx	TDP1 cell noCPT	IL1B secr inh	TDP1 cell CPT
Cc1ccc(S(=O)(=O)n2nc(-c3ccco3)nc2SCc2ccccc2)cc1	6%	4%	u	0	-19%
CCC(C(=O)NCCN1CCOCC1)n1nc(C)n2c(cc3sccc32)c1=O (stereo unspecified)	0%	4%	-1%	0	-7%
COc1ccc(N2CCN(C(=O)c3cccc(-n4c(C)nc5cccnc54)c3)CC2)cc1	x	x	23µM*	x	16µM*
OC(CN1CCOCC1)(c1ccccc1)c1ccccn1 (stereo unspecified)	11%	12%	6%	13	0%
O=c1c(-c2cc(-c3ccccc3)nc3c2COc2ccc(Cl)cc2-3)coc2ccccc12	x	x	-8%	x	1%
COC(=O)c1ccc(CSc2nnc(N)s2)cc1	0%	7%	-12%	25	7%
CCOCCCNC(=O)C(c1ccccc1)N(Cc1ccc2c(c1)OCO2)C(=O)c1ccc(NC(C)=O)cc1 (stereo unspecified)	x	x	-25%	x	u
C=C(C)C(=O)Nc1cccc(C2=NOC3(C2)C[C@@H](C(N)=O)N(C(=O)[C@H]2CCC(=O)N2)C3)c1 (stereo partly specified)	8%	-1%	4%	14	2%
CCn1c(CN2CCCCC2)nc2cc(NC(=O)c3cccc([N+](=O)[O-])c3)ccc21	x	x	23µM*	x	18µM*
COc1ccc(CN(C)CC(=O)Nc2cc(OC)c([N+](=O)[O-])cc2C)c(OC)c1	-18%	-20%	15µM*	u	13µM*
O=C(NC(=S)Nc1nc(-c2ccc(Br)cc2)cs1)c1ccco1	14%	7%	u	7	-18%
CC(=O)Nc1ccc(CNc2nc(NC(C)C)nc3cc(-c4ccccc4)sc23)cc1	u	u	4.1µM*	-114*	3.7µM*
CCCCn1c(=N)n(CC(O)COc2ccc(C)cc2)c2ccccc21 (stereo unspecified)	u	11µM*	4.1µM*	-73*	6.5µM*
CCCN1Cc2cccc(C(=O)Nc3ccc(C)cc3)c2C1=O	11%	14%	-4%	u	-13%
CCc1nc2ccc(C(=O)NCCOc3ccc(OC)cc3)cn2c1N(CCN(C)C)CC1CC1	-26%	-27%	u	u	u
COc1ccc(/C=N/NC(=O)c2cc(-c3cccnc3)nc3ccccc23)c(OC)c1	7%	24%	4.6µM*	27	u
O=C(NCC1CCCO1)c1ccc([N+](=O)[O-])s1 (stereo unspecified)	-8%	-13%	26µM*	-15	13µM*
CCCCn1c(/C=N/Nc2nc3ccccc3[nH]2)nc2ccccc21	u	15µM*	5.2µM*	69	4.6µM*
CC(=O)Nc1ccc(S(=O)(=O)Nc2cccc(-c3nc4cc(C)ccc4o3)c2)cc1	-1%	15%	21µM*	9	21µM*
COc1ccc(-c2c(N)nnc3c2[nH]c2ccccc23)cc1OC	-5%	-18%	21µM*	-64*	u
Cc1ccccc1OCc1nc2ccccc2n1C	4%	3%	u	2	u
